Measurements: the supplement of paper PMC10338343
± gives the standard deviation. Whole data set: some 8,200 sequences, median “pre-steady-state target cleavage rate” near 0.024, cut for the highest 2% near 1.3. The sample as a whole holds a higher share of the highest values than the screen did.

System: MIWI (PIWIL1) piRISC loaded with L1MC piRNA (30 nt)
Test: pre-steady-state target cleavage rate (min^-1); MIWI and MILI are mouse PIWI proteins and EfPiwi is from a freshwater sponge; tags in brackets are library labels; higher = faster piRNA-guided slicing of the target
Details: guide: L1MC piRNA 5'p-UAACUAAAUACUAUGCAAGCUGUAGGUCCU
Experimental: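 Cleave-'n-Seq: a library of target RNAs (target site embedded in constant flanks, ACAGCATTCCGCGTTAGTGATATCCG... 5' flank; DNA-blocked outside the site) at 0.1 nM was incubated with 1 nM active mouse MILI or MIWI piRISC (synthetic 5'-monophosphorylated piRNA guide) with or without 500 nM mouse GTSF1 at 33 °C for 1 min to 16 h. Uncleaved targets were sequenced and normalised to non-target controls, and the pooled three trials were fitted to a burst-and-steady-state model to give the pre-steady-state cleavage rate (min^-1; k3 is constrained to at most 1e-4). Sequence is the target site only; target names encode pairing extent (gX:gY) and contiguous / 1-mismatch / 2-mismatch / bulge geometry. Fits with R² ≤ 0 are excluded.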

[1] = auxiliary factor: 500 nM mouse GTSF1
[2] = auxiliary factor: none (no GTSF1)

Sequence	pre-steady-state target cleavage rate [1]	pre-steady-state target cleavage rate [2]
UCCUGGUACAGGCUUGCAUAGUAUUUAGUUA	0.498 ± 0.059	0.0384 ± 0.0089
UCCUGGAUGUCGAACGUAAGUAUUUAUUA	< 0.0001	< 0.0001
UGGACCUACAGCAUGCUUAGUAUUUAGUUA	0.877 ± 0.056	0.0147 ± 0.0037
UCGACGAUCAGCUUGCAUAGUAUUUAGAAA	0.494 ± 0.05	0.0104 ± 0.0033
AGGACCUACAGCUUGAUAGUAUUUAGUUA	1.21 ± 0.082	0.0133 ± 0.0041
UCCACCUACAGCUUGCAAUCUAUUUAGUUA	0.194 ± 0.018	–
UCCUCCUACAGCUUGCGAUAGUAUUUAGUUA	0.0601 ± 0.018	–
UCCUCCUACAGCUUGCAUAGUUAAUAGAAA	0.0486 ± 0.014	–
AGGACCUACAGCCUUGCAUAGUAUUUAGUUA	1.23 ± 0.069	0.0878 ± 0.019
AGGUCCUACAGCUUGCAUAGUAUUUAGAAA	0.285 ± 0.045	0.0132 ± 0.0048
UGGAUCUACAGCUUGCAUAGUAUUUAGUUA	1.57 ± 0.062	0.0958 ± 0.019
UCGACCUACAGCUUGCAAAGUAUUUAGUAA	0.99 ± 0.053	0.0245 ± 0.0048
AGCUGCUACAGCUUGCAUAGUAUUUAGUAA	0.977 ± 0.11	0.0202 ± 0.0038
UCCUGCUACAGCUUGCAUAGUAUUUAGUA	0.422 ± 0.071	0.00464 ± 0.0019
UCCUCGUUCAGCUUGCAUAGUAUUUAGUUA	1.4 ± 0.041	0.0653 ± 0.014
AGGACCAACAGCUUGCAUAGUAUUUAGUAA	0.974 ± 0.079	0.0722 ± 0.014
UCCUGGAACAGCUUGGAUAGUAAUUAGUUA	0.565 ± 0.055	0.0197 ± 0.0059
UCCUGGUACAGCUUGCAUCGUAUUUAGUUA	0.203 ± 0.024	0.0269 ± 0.0059
UCGUCCUACAGCUUGGAUAGUAUUUAGUUA	1.56 ± 0.048	0.0586 ± 0.0084
UCCACCUACAGCUUCCAUAGAAUUUAGUUA	0.0393 ± 0.015	–
UCCUCCUACAGCUUGCAUAGUAUUUAGUUA [g2:g26:cont:t1A]	1.32 ± 0.052	0.0816 ± 0.015
AGGACCUUCAGCUUGCAUAGUAUUUAGUUA	1.32 ± 0.056	0.0842 ± 0.013

Sequence	pre-steady-state target cleavage rate [1]	pre-steady-state target cleavage rate [2]
UGGAUCCUACAGCUUGCAUAGUAUUUAGUUA	1.37 ± 0.071	0.0869 ± 0.014
UGGACCUACAGCUUGCAUAGUAUUUAGUUC [g2:g29:cont:t1C]	1.14 ± 0.068	0.0625 ± 0.012
UGGACCAUGAGCUUGCAUAGUAUUUACAAA	0.159 ± 0.021	0.00423 ± 0.0026
UCCUGCAACAGCUUGCAUAGUAUAUAGUUA	0.844 ± 0.063	0.0237 ± 0.0057
UGGACCUACAGCUUGCAUAUAUUUAGUUA	0.429 ± 0.067	0.00298 ± 0.0022
UCCUGGAUCAGCAUGCAUAGUAUUUUGUUA	0.517 ± 0.03	0.00866 ± 0.003
UCCACCUACAGCUUAGCAUAGUAUUUAGUUA	1.02 ± 0.03	0.0144 ± 0.0034
UCCUGGAACUCGUUGCAUAGUAUUUAGUAA	0.071 ± 0.011	0.00318 ± 0.0021
AAGACCUACAGCUUGCAUAGUAUUUAGUUA	1.69 ± 0.062	0.0921 ± 0.015
UCCUGGUACAGCUUGACAUAGUAUUUAGUUA	0.271 ± 0.027	–
AGGAGCUACAGCUUGCAUAGUAUUUAGUUA	1.42 ± 0.055	0.0984 ± 0.016
UCCACCUUCAGCUUGCAAAGUAUUUAGUUA	1.17 ± 0.038	0.0305 ± 0.0063
UCCUCCUUCAGCUUGCAAAGUAUUUAGUUA	1.16 ± 0.041	0.0323 ± 0.0072
UCCGCCUACAGCUUGCAUAGUAUUUAGUUA	1.23 ± 0.05	0.0714 ± 0.011
AGGACCUACAGCUUGCAUAGUAUUUAGUUC [g2:g30:cont:t1C]	0.664 ± 0.055	0.0568 ± 0.01
AGGACCUACAGCUUGGAUAGUAUAUAGUUA	0.736 ± 0.053	0.0336 ± 0.0076
UGGACCUACAGCUUGAUAGUAUUUAGUUA	1.03 ± 0.096	0.0103 ± 0.003
UCGACCUACAGCUUGCAAAGUAUAUAGUUA	0.855 ± 0.055	0.0157 ± 0.0033
UCCACCUACAGCUACGAUAGUAUUUAGUUA	0.121 ± 0.016	–
UCGACCUACAGCUUGCAUAGUAUUUAGUUA [g2:g28:cont:t1A]	1.56 ± 0.056	0.0936 ± 0.017
UCCUGGUACAGCUUACAUAGUAUUUAGUUA	0.749 ± 0.056	0.0246 ± 0.0048
UCCUGGUACAGCUACCAUAGUAUUUAGUUA	0.366 ± 0.05	–

Sequence	pre-steady-state target cleavage rate [1]	pre-steady-state target cleavage rate [2]
UGGACCUACUGCUUGCUUAGUAUUUAGUUA	1.4 ± 0.081	0.0402 ± 0.0083
UCCUCCUACAGCUUGCAUAGUAUUUAGUUC [g2:g26:cont:t1C]	1.09 ± 0.039	0.0511 ± 0.011
UGGUCCAACAGCUUGCAUAGUAUUUAGUUA	0.852 ± 0.034	0.0715 ± 0.01
UCGACCUUCAGCUUGCUUAGUAUUUAGUUA	1.33 ± 0.05	0.0363 ± 0.0088
UCCACCUUCAGCUUGCAUAGUAUUUAGUUA	0.933 ± 0.045	0.0531 ± 0.0087
UGGACCUACAGCUUGCAUAGUAUUUUAGUUA	1.38 ± 0.079	0.0467 ± 0.012
UCCUGCUACAGCAUGCAUAGUAUUUAGUAA	0.655 ± 0.063	0.00614 ± 0.0024
UCCACCGUACAGCUUGCAUAGUAUUUAGUUA	1.18 ± 0.054	0.0628 ± 0.012
AGGACCUACUGCUUGCUUAGUAUUUAGUUA	1.39 ± 0.087	0.05 ± 0.01
AGCACCUAGAGCUUGCAUAGUAUUUAGUUA	1.47 ± 0.37	0.00468 ± 0.0035
AGGACCUAGAGCUUGCAAAGUAUUUAGUUA	1.17 ± 0.054	0.0284 ± 0.0069
UCCUGCCACAGCUUGCAUAGUAUUUAGUUA	1.2 ± 0.051	0.0769 ± 0.013
AGGACCCACAGCUUGCAUAGUAUUUAGUUA	1.47 ± 0.093	0.0682 ± 0.0093
AGGACCUACAGCCUGCAUAGUAUUUAGUUA	1.51 ± 0.063	0.0892 ± 0.017
UCCUGGAUGAGCUUGCAUAGUGUUUAGUUA	0.708 ± 0.06	0.0494 ± 0.01
UCCUGGAACAGCUUGCUUUGUAUUUAGUUA	0.0971 ± 0.011	0.00848 ± 0.0027
AGGACCUACAGCAUCCAUAGUAUUUAGUUA	0.319 ± 0.053	–
UCGGACCUACAGCUUGCAUAGUAUUUAGUUA	1.37 ± 0.097	0.0616 ± 0.01
UCCUGGAUGUCGAUGCAUAGUAUUGAGUUA	0.02 ± 0.006	–
AGGACGAACAGCUUGCAUAGUAUUUACAAA	0.245 ± 0.037	0.00641 ± 0.0027
